# Laboratory results: ChEMBL document CHEMBL1961873, “Compounds: GSK PKIS; Assays: Nanosyn kinase panel” (2012)
# Legend:
# [1] = biological target: Protein kinase C gamma type (Homo sapiens) (UniProt P05129); details: at 1 µM;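 note: each value is an averaged percent inhibition of the enzyme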
# [2] = biological target: T1, Protein kinase C iota type (Homo sapiens) (UniProt P41743); details: at 0.1 µM
# T1 sequence (whole entry): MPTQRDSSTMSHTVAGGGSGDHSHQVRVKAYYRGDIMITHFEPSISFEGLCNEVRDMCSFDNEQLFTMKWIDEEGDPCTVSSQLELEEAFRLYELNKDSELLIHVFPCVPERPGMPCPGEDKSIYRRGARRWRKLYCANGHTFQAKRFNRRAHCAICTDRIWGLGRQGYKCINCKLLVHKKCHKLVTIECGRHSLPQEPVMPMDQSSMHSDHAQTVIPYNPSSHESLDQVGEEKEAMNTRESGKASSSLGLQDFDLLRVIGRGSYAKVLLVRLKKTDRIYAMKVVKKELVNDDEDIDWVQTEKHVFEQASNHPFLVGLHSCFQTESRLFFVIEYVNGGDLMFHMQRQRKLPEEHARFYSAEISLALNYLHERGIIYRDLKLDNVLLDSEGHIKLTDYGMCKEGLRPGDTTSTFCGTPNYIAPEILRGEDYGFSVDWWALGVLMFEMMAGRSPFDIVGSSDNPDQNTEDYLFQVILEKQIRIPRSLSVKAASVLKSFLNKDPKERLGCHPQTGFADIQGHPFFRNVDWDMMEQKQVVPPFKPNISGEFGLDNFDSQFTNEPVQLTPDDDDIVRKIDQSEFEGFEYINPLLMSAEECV
# [3] = biological target: T1, Protein kinase C iota type (Homo sapiens); details: at 1 µM
# [4] = biological target: Protein kinase C theta type (Homo sapiens) (UniProt Q04759); details: at 0.1 µM
# [5] = biological target: Protein kinase C theta type (Homo sapiens) (UniProt Q04759); details: at 1 µM
# [6] = biological target: Protein kinase C beta type (Homo sapiens) (UniProt P05771); details: at 0.1 µM
# [7] = biological target: Protein kinase C beta type (Homo sapiens) (UniProt P05771); details: at 1 µM
# [8] = biological target: T2, Serine/threonine-protein kinase D1 (Homo sapiens) (UniProt Q15139); details: at 0.1 µM
# T2 sequence (whole entry): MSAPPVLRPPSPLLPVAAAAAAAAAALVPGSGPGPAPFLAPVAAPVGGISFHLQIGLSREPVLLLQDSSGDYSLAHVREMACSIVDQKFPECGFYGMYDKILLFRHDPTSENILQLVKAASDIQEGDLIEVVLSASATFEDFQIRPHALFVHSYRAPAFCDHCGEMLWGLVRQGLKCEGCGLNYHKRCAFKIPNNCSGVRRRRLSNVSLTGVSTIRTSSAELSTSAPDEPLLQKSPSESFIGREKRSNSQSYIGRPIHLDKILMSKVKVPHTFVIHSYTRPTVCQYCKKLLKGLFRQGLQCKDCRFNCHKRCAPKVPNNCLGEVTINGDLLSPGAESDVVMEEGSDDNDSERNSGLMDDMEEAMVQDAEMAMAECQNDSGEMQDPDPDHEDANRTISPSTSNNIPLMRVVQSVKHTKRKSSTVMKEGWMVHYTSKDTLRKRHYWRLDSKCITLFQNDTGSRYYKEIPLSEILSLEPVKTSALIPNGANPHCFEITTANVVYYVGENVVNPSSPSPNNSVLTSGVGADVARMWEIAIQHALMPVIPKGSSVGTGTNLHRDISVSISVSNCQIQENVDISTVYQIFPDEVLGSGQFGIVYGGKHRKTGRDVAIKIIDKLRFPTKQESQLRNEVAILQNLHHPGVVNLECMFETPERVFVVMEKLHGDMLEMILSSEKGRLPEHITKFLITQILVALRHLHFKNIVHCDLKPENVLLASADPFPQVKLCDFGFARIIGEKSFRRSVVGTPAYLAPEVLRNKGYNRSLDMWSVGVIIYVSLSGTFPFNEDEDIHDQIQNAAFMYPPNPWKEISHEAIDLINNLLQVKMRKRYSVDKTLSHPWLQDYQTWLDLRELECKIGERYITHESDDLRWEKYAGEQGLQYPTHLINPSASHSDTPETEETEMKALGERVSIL
# [9] = biological target: T2, Serine/threonine-protein kinase D1 (Homo sapiens); details: at 1 µM
# [10] = biological target: T3, Serine/threonine-protein kinase D2 (Homo sapiens) (UniProt Q9BZL6); details: at 0.1 µM
# T3 sequence (whole entry): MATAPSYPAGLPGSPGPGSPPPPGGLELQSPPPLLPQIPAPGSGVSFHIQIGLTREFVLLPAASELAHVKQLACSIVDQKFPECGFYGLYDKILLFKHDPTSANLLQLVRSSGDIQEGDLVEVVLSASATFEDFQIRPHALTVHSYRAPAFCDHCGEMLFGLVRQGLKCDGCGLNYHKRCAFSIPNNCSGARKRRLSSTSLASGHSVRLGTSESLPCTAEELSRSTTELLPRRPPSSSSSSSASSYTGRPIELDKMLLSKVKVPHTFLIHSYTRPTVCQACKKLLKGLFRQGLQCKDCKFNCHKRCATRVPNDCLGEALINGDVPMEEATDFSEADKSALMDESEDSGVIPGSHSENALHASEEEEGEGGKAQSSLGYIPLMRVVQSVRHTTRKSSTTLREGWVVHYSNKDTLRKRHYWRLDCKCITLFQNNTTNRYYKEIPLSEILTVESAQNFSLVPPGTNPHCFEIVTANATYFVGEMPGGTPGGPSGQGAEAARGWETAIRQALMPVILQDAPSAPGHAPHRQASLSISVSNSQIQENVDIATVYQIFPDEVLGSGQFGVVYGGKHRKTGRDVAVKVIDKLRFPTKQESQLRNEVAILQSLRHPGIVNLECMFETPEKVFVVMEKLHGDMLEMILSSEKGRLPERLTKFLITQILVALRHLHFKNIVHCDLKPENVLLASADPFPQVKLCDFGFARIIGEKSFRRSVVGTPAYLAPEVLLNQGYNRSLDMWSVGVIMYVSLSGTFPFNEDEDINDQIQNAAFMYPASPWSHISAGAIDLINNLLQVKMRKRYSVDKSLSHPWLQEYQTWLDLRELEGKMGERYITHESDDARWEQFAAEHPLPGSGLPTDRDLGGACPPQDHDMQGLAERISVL
# [11] = biological target: T3, Serine/threonine-protein kinase D2 (Homo sapiens); details: at 1 µM
# [12] = biological target: T4, Serine/threonine-protein kinase D3 (Homo sapiens) (UniProt O94806); details: at 0.1 µM
# T4 sequence (whole entry): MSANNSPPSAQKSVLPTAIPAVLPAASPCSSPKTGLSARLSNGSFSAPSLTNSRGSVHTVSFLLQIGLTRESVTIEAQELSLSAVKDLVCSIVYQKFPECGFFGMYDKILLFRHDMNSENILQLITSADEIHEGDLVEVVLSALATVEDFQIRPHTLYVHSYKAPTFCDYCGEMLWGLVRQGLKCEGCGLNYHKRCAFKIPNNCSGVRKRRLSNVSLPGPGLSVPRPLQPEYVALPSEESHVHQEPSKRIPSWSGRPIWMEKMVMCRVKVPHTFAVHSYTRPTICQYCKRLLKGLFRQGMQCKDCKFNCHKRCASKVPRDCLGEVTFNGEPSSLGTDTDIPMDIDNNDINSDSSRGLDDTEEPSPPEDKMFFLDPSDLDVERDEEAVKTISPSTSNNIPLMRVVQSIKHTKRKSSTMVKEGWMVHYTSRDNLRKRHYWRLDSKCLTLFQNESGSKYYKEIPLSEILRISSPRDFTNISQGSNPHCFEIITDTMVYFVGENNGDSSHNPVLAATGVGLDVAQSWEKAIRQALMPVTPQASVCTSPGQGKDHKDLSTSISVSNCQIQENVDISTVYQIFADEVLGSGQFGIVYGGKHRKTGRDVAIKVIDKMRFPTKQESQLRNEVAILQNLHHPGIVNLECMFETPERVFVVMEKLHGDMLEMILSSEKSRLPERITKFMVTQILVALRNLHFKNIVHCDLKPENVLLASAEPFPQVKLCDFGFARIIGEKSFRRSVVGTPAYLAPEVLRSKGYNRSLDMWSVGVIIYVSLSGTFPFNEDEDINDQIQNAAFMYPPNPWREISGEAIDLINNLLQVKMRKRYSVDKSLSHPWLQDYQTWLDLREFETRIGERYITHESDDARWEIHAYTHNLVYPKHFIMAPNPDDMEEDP
# [13] = biological target: T4, Serine/threonine-protein kinase D3 (Homo sapiens); details: at 1 µM
# [14] = biological target: T5, cGMP-dependent protein kinase 1 (Homo sapiens) (UniProt Q13976); details: at 0.1 µM
# T5 sequence (whole entry): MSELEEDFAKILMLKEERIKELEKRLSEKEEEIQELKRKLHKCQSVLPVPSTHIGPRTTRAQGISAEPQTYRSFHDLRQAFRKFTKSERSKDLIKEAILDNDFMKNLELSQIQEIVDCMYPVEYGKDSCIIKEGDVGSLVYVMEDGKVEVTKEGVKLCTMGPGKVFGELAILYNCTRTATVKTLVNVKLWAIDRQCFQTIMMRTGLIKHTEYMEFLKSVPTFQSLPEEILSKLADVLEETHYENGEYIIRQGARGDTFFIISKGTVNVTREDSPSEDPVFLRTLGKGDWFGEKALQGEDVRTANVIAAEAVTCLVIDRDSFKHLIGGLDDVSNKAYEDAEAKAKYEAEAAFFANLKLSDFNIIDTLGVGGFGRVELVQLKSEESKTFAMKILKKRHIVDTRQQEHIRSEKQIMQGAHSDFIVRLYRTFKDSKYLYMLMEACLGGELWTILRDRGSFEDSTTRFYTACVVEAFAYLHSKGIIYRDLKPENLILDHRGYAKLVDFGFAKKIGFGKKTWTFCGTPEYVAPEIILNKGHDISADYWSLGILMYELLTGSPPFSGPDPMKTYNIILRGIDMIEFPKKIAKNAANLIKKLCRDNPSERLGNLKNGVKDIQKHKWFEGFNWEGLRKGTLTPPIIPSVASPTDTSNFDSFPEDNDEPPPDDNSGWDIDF
# [15] = biological target: T5, cGMP-dependent protein kinase 1 (Homo sapiens); details: at 1 µM
# [16] = biological target: T6, cGMP-dependent protein kinase 2 (Homo sapiens) (UniProt Q13237); details: at 0.1 µM
# T6 sequence (whole entry): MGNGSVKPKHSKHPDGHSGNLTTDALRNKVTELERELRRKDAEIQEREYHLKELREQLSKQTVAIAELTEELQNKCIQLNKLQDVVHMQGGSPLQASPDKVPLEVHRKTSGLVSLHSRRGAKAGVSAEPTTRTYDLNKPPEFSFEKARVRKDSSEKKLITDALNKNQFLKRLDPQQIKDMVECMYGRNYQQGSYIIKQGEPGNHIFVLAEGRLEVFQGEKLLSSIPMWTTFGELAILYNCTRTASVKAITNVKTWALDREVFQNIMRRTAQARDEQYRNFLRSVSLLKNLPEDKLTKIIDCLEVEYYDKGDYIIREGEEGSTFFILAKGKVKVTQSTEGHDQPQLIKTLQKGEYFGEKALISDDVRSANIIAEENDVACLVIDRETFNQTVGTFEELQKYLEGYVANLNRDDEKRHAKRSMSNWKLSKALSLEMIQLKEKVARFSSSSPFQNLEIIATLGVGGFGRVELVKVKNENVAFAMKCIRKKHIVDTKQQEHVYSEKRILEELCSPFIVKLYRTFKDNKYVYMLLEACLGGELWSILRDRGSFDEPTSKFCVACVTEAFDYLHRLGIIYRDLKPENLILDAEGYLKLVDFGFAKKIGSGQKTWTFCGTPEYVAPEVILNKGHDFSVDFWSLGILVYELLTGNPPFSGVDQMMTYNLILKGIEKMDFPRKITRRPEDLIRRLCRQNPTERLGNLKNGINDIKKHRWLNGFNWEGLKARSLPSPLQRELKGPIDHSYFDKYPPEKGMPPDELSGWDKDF
# [17] = biological target: T6, cGMP-dependent protein kinase 2 (Homo sapiens); details: at 1 µM
# [18] = biological target: T7, cAMP-dependent protein kinase catalytic subunit PRKX (Homo sapiens) (UniProt P51817); details: at 0.1 µM
# T7 sequence (whole entry): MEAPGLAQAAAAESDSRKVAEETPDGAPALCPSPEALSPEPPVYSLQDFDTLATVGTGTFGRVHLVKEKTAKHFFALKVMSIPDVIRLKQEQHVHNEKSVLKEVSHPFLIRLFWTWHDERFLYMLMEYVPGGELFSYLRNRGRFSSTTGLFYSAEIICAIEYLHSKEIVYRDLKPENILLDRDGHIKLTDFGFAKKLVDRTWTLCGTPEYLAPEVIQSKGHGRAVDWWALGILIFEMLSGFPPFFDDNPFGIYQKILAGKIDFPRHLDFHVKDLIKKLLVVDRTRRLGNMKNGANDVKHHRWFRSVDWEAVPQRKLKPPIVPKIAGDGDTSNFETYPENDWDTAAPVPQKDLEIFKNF
# [19] = biological target: T7, cAMP-dependent protein kinase catalytic subunit PRKX (Homo sapiens); details: at 1 µM
# [20] = biological target: Rho-associated protein kinase 1 (Homo sapiens) (UniProt Q13464); details: at 0.1 µM;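 note: values are mean percent inhibition of ROCK1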
# Chain of Rho-associated protein kinase 1 (Homo sapiens) (Q13464 2-1354 limits assumed): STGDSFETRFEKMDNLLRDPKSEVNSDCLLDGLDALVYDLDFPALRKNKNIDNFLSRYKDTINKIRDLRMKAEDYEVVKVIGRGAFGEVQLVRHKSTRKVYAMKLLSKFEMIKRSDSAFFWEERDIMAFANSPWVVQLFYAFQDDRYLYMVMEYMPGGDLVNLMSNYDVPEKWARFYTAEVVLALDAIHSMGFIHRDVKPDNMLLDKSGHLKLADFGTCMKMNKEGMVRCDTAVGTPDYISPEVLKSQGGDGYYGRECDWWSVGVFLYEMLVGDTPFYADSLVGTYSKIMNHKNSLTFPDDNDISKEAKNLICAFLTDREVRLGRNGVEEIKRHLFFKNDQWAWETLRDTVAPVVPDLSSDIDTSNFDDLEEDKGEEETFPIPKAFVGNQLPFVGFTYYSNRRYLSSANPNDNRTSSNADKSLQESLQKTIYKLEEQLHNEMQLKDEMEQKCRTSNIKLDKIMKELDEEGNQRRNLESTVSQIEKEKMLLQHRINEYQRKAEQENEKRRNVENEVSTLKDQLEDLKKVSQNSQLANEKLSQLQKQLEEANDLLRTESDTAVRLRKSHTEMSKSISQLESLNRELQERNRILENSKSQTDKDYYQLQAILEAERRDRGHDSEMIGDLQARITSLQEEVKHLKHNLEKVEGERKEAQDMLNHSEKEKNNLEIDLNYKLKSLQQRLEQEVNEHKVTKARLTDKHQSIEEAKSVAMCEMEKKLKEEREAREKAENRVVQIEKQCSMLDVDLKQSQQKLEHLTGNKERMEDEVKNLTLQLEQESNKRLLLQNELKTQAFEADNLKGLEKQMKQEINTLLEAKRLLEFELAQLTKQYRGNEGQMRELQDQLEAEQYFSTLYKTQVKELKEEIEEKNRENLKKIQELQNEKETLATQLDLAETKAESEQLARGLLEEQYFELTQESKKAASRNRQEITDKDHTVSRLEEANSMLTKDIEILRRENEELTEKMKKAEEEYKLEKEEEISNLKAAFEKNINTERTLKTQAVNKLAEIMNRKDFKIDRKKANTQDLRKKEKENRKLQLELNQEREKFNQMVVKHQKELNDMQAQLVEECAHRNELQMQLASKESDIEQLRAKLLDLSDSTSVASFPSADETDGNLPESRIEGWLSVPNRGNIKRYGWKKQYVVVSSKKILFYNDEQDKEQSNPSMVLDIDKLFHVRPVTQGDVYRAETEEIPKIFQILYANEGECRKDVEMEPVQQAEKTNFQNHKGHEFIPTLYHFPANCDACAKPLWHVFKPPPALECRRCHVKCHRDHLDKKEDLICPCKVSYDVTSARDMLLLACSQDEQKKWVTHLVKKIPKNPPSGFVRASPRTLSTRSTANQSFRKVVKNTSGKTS
# Chain of Protein kinase C theta type (Homo sapiens) (Q04759 whole entry, looked up): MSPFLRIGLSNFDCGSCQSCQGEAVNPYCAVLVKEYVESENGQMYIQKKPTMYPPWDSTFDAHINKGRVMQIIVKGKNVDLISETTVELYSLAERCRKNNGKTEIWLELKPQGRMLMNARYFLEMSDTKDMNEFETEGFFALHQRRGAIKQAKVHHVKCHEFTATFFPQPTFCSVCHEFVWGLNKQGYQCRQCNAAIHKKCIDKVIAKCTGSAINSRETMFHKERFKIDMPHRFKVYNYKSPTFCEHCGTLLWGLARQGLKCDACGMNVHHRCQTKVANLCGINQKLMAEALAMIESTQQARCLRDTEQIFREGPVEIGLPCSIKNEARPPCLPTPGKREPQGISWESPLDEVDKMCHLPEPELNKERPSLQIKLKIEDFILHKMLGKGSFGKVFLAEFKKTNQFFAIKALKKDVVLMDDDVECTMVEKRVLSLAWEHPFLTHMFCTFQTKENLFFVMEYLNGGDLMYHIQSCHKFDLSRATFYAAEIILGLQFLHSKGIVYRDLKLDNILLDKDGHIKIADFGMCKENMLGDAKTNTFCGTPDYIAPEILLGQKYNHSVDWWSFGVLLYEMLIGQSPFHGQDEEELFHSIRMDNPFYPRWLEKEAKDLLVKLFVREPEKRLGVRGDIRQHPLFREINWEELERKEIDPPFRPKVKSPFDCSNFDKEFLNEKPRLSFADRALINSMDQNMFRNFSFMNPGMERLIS
# Chain of Protein kinase C beta type (Homo sapiens) (P05771 2-671 limits assumed): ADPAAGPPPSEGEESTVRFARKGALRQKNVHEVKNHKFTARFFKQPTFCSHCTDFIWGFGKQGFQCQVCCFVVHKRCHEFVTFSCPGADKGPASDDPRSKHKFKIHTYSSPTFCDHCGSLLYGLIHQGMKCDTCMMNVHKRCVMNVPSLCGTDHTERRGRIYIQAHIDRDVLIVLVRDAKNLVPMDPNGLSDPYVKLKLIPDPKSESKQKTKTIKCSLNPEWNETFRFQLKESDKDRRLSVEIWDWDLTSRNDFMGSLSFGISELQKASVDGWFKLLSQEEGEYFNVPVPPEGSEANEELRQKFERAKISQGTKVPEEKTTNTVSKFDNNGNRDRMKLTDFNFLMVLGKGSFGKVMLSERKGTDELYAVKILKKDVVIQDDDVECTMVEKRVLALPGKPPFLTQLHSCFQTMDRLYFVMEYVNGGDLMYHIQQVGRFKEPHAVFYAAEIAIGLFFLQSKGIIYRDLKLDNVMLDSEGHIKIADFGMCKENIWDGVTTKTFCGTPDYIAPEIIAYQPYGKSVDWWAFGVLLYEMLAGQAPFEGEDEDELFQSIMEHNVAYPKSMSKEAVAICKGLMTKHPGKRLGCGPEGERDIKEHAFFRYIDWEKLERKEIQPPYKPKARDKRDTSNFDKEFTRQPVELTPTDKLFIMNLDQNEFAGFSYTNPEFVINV
SMILES,inhibition [1] [%],inhibition [2] [%],inhibition [3] [%],inhibition [4] [%],inhibition [5] [%],inhibition [6] [%],inhibition [7] [%],inhibition [8] [%],inhibition [9] [%],inhibition [10] [%],inhibition [11] [%],inhibition [12] [%],inhibition [13] [%],inhibition [14] [%],inhibition [15] [%],inhibition [16] [%],inhibition [17] [%],inhibition [18] [%],inhibition [19] [%],inhibition [20] [%]
CS(=O)(=O)Nc1ccc(N/C=C2\C(=O)Nc3ccccc32)cc1,0.03,-1.38,-0.98,-1.09,-0.74,-1.02,-0.85,-2.24,3.18,-0.04,2.63,-1.78,-0.06,-1.67,-1.49,-0.94,3.29,-0.88,0.66,-0.53
COc1cc(C=NNc2ncnc3c2cnn3-c2ccccc2)ccc1O,12.4,1.32,5.26,0.44,0.62,1.72,5.98,1.65,3.18,1.16,2.86,2.52,3,1.67,1.52,2.05,4.06,1.55,1.36,0.41
CCn1c(-c2nonc2N)nc2c(C#CC(C)(C)O)nc(CN3CCCC3)cc21,8.24,0.19,1.41,2.28,7.85,3.25,6.65,1.55,5.93,1.71,6.86,1.31,6.41,4.4,10.7,5.6,37.8,10.5,42,0.15
